Screening results from PubChem.
ELG1 repair inh = ELG1-dependent DNA repair inhibition; hit rate 2.3% among 330,000; HEK293T ELG1-luciferase reporter, luminescence, 16 h; DNA damage induced by 5-fluorouridine; Potency, µM (top dose mostly 46.1 µM), without a hit: top-dose activity change, negative = inhibition, usual class: inhibitors; also: % is scaled to controls: 0 for no effect and ±100 for the full control effect; nearly all actives have a fitted effect of over 55% in size
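Overnight (16 hr) co-exposure of 2,000 cells/well to 5-fluorouridine and compound at 37 °C preceded detection. Luciferase was quantified via ONE-Glo luminescence; loss of signal denotes inhibition.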
SMN2 splice enh = SMN2 splice variant enhancement; hit rate 2.8% among 210,000; Potency, µM (highest dose often 46.1 µM), for inactives: at the top dose activity change, positive = activation, most hits filed as activators; HEK293 SMN2-luciferase splicing reporter, luminescence, 30-36 h; also: % of control where 0% means no effect; nearly all actives have a fitted effect of over 55% in size
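HEK293 cells carry an SMN2 minigene-luciferase reporter in which exon 7 inclusion puts luciferase in frame. Cells were seeded at 2000 cells/well, attached for 10-12 hours, then exposed to compounds for 30-36 hours at 37C before ONE-Glo luminescence.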
NPC1 promoter act = activators of NPC1 promoter; Huh7 NPC1 promoter luciferase reporter, 24 h; Potency, µM (top dose mostly 9.22 µM), without a hit: at the top dose activation, most hits filed as activators; hit rate 2.4% among 320,000; AID 485313; also: % of control where 0% means no effect; nearly all actives have a fitted effect of over 60% in size
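NPC1 promoter–luciferase Huh7 cells; 24 h compound; luminescence.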
ELG1 genotox = inducers of genotoxicity in HEK293T ELG1-luciferase cells; HEK293T ELG1-luciferase reporter, luminescence, 16 h; Potency, µM (highest dose often 46 µM), without a hit: at the highest dose activity change, positive = activation, most hits filed as activators; hit rate 1.3% among 330,000; also: % of control where 0% means no effect; nearly all actives have a fitted effect of over 60% in size
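16 hr compound incubation (37 °C, 5% CO2) of HEK293T cells carrying luciferase-tagged ELG1; luciferase then measured by ONE-Glo luminescence after 30 min at RT.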
FLuc counter = counter-screen for miR-21 project: firefly luciferase inhibitors or activators | hit rate 6.9% among 360,000 | purified FLuc, Km substrates, luminescence inhibition | P08659 | Potency, µM (top dose mostly 57.5 µM), for the others: top-dose activity change, negative = inhibition, hits mostly inhibitors | AID 588342;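 also: plate controls were vehicle for no effect and reference inhibitor for full effect; nearly all actives have a fitted effect of over 55% in size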
Target sequence (P08659 whole entry, looked up): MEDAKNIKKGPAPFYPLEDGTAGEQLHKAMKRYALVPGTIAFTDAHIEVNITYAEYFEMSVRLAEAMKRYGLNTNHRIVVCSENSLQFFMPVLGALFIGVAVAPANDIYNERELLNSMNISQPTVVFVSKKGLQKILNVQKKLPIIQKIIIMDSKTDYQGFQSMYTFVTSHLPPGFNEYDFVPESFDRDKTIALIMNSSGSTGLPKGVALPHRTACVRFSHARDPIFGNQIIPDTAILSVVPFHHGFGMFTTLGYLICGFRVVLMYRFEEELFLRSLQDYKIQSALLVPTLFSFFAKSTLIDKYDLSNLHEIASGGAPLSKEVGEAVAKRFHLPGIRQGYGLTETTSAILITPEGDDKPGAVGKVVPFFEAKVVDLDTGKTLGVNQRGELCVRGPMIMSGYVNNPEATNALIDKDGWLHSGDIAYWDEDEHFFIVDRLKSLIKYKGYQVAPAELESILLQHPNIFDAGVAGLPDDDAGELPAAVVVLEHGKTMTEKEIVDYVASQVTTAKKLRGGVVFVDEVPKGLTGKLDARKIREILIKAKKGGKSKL
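Biochemical qHTS of compounds, final roughly 60 µM downward over six points, against 10 nM purified firefly luciferase using Km concentrations of substrates (10 uM D-luciferin, 10 uM ATP) in Tris acetate pH 7.5 buffer; luminescence output.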
Rab9 prom act = activators of Rab9 promoter | Huh7 Rab9 promoter-luciferase reporter, luminescence, 24 h | Potency, µM (series often up to 9.22 µM), for the others: top-dose activation, negative = inhibition, actives largely listed as activators | hit rate 2.8% among 320,000; also: % of control where 0% means no effect; nearly all actives have a fitted effect of over 60% in size
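Promoter activation is measured as luciferase luminescence in Huh7 cells stably transfected with a Rab9 promoter–luciferase construct, following 24 h compound exposure at 37 °C and 10 min reagent incubation at ambient temperature.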
Numbers without * were called inactive; ? = inconclusive; · = no result given. Only some compounds are listed: those with a hit (about 9.2% of all), similar ones and a draw of the others. Calls follow the shape of the dose curve; as a rule, active = well fitted curve in the direction sought with a large enough effect; inconclusive = small, poorly fitted or top-dose-only effect, or another doubt; inactive = no such curve, though single readings can be large; an effect the other way counts as inactive or inconclusive. Potency is read from the fitted curve at half-maximal effect.

SMILES | ELG1 repair inh | SMN2 splice enh | NPC1 promoter act | ELG1 genotox | FLuc counter | Rab9 prom act
CC1Cc2ccccc2N1CC(=O)Nc1ccc2c(c1)OCCCO2 (stereo unspecified) | -9% | · | 0% | 1% | -16% | 19%
C=C(C)C(=O)N1CC2(CC(c3cccc(NC(=O)CC)c3)=NO2)C[C@H]1C(N)=O (stereo partly specified) | 15% | · | -5% | 3% | -1% | -10%
O=C(COC(=O)c1ccccc1-n1cnnn1)c1ccc(F)cc1 | ? | · | 6% | ? | 6µM* | -3%
O=C(COc1ccccc1[N+](=O)[O-])N/N=C/c1cccc(OC(=O)c2ccc3c(c2)OCO3)c1 | ? | ? | 5% | ? | -14% | 1%
COc1ccc(-c2noc(-c3ccc(NC4CCCCC4)c([N+](=O)[O-])c3)n2)cc1OC | · | · | · | · | 5% | ·
COc1ccc(/C=N/Nc2nc(N3CCCCC3)nc(N3CCCCC3)n2)cc1[N+](=O)[O-] | ? | -9% | -2% | -8% | -6% | -6%
CN(C(=O)CSc1ncnc2sc(-c3ccccc3)cc12)C1CCS(=O)(=O)C1 (stereo unspecified) | ? | -47% | -1% | -6% | 17µM* | 9%
CC1CCc2c(sc3nc(-c4cc5ccccc5oc4=O)nc(Cl)c23)C1 (stereo unspecified) | · | 2% | · | · | 2.4µM* | ·
COc1cc(C(=O)N/N=C/c2cn(Cc3ccccc3)c3ccccc23)ccc1O | 0% | · | 2% | 1% | 17µM* | 0%
O=C(CSc1cn(Cc2ccccc2)c2ccccc12)N1CCOCC1 | ? | 13µM* | ? | 18µM* | 24µM* | 23%
Cc1ccccc1OCC(=O)Nc1ccc(N2CCN(C(=O)c3ccco3)CC2)cc1 | 21µM* | · | -3% | -21% | -1% | -8%
COc1ccc(NC(=O)N/C=C/c2ccccc2)cc1 | ? | 16µM* | 2µM* | ? | ? | 3.5µM*
NC(=O)C(=O)N/N=C1\CCc2ccccc21 | ? | 13µM* | 7% | ? | 11µM* | 21%
CN(Cc1cccc2cnccc12)C(=O)c1cc(COc2ccc(F)cc2Cl)on1 | 21µM* | · | -3% | -4% | ? | 3%
CC(=O)Nc1ccc(-c2cc(C(=O)O)c3ccc(C)cc3n2)cc1 | ? | · | 18% | 9% | 17µM* | 4%
O=C(COC(=O)c1ccccc1F)c1ccc(-n2nncc2-c2ccco2)cc1 | -3% | 0% | 7% | 2% | 12µM* | -4%
CCOc1ccc(NC(=O)c2sc3nc(N4CCOCC4)c4c(c3c2N)CC(C)(C)OC4)cc1 | ? | · | -24% | 12% | 3% | 2%
O=C(O)/C=C/C(=O)NNC(=O)c1cc(-c2ccccc2)n[nH]1 | -11% | -11% | 1% | 0% | 11µM* | -2%
O=C(NNC(=O)c1ccc(O)cc1O)c1ccc(-c2ccccc2)cc1 | -18% | · | -6% | -4% | 19µM* | -5%
Clc1ccc(/C=C/c2nc3ccccc3[nH]2)cc1 | ? | 0.79µM* | 0.1µM* | 0.58µM* | 0.076µM* | 0.2µM*
O=C(Nc1ccc2nc(-c3cccnc3)[nH]c2c1)C12CC3CC(CC(C3)C1)C2 | -3% | 13% | 14% | 3% | 11µM* | 2%
CCc1nn2cc(-c3ccccc3)nc2s1 | ? | 1.4µM* | 0.11µM* | · | 0.48µM* | 0.13µM*
CC1C=CCC2C(=O)N(c3cccc(C(=O)N4CCN(c5ccc(F)cc5)CC4)c3)C(=O)C12 (stereo unspecified) | ? | ? | 2.8µM* | ? | 12µM* | 3.2µM*
N#C/C(=C/c1ccc(OCc2ccccc2)cc1)C(=O)NC1CCCCC1 | 32% | ? | 25% | 8% | 3% | 22%
O=c1c2c(-c3ccccc3)csc2nc2n1CCC2 | -5% | 8% | -4% | -1% | 3% | -3%
SMILES | ELG1 repair inh | SMN2 splice enh | NPC1 promoter act | ELG1 genotox | FLuc counter | Rab9 prom act
COc1ccc(/C=C/C(=O)NC(=S)NNC(=O)c2cccs2)cc1 | ? | -4% | -22% | -2% | ? | -5%
COc1ccccc1C(=O)O/N=C(/c1ccncc1)c1ccc([N+](=O)[O-])cc1 | -1% | -5% | -16% | 0% | -3% | -1%
Cc1c(C(=O)Nc2ccc3c(c2)OCO3)sc2ncn(CC(=O)N3CC(C)CC(C)C3)c(=O)c12 (stereo unspecified) | 21µM* | 5% | 1% | 6% | 0% | -2%
O=C(NCCSc1ccccc1)c1ccc(CN2CCOCC2)cc1 | ? | · | 2µM* | ? | 12µM* | 2µM*
CC1CCCN(Cc2nc3c(c(=O)n(C)c(=O)n3C)n2Cc2ccc(Cl)cc2Cl)C1 (stereo unspecified) | · | 0% | · | · | 0% | ·
CN(C)C=C1C(=O)c2ccccc2C1=O | 23% | ? | -3% | 8% | 0% | -8%
Nc1ccccc1SC1CC(=O)N(c2ccc3c(c2)OCCO3)C1=O (stereo unspecified) | ? | · | ? | 7% | ? | 2.2µM*
COc1ccc(C2CC(c3ccc4ccccc4c3)=NN2C(=O)CN2CCC(C(N)=O)CC2)cc1 (stereo unspecified) | -13% | -102% | 16% | -11% | ? | ?
O=C(NC(=O)C(F)(F)F)Nc1ccc(S(=O)(=O)Nc2nccs2)cc1 | -9% | · | 0% | 0% | 3% | 10%
CC(=O)c1ccc(N(CC(=O)NC2CCCC2)C(=O)CCC(=O)Nc2cc(C)on2)cc1 | 14% | · | -3% | 5% | 1% | 1%
COc1ccc(NC(=O)C(Cl)=C(Cl)Cl)cn1 | 1% | -5% | -32% | -2% | -2% | -41%
COc1ccc(CCNc2oc(-c3ccc(C)cc3)nc2C#N)cc1OC | -16% | -40% | 6% | 9% | 4% | -3%
COc1ccc(Cc2nnc(SCC(=O)Nc3ccc(N4CCOCC4)cc3)n2C)cc1 | 0% | · | 5% | -1% | ? | 0%
Cc1cccc(C(=O)NNc2ncnc3c2cnn3C)c1 | -15% | -2% | 0% | -8% | -3% | -4%
Cc1ccc(NC(=O)N2CCc3cc(S(=O)(=O)N4CCC(C)CC4)ccc32)cc1F | · | 4% | · | · | -4% | ·
CC(C)c1ccc(NC(=O)CSc2nc(=O)n(Cc3cccnc3)c3c2CCC3)cc1 | · | · | · | · | -13% | ·
COc1cccc(C(=O)Nc2ccc(NC(=O)C(C)(C)C)cn2)c1 | ? | 0.89µM* | 0.35µM* | ? | 0.85µM* | 0.32µM*
CC(C)c1ccccc1NC(=O)COC(=O)c1c2c(nc3ccccc13)CCN(Cc1ccccc1)C2 | 12µM* | -31% | -2% | -19% | -12% | -3%
CC(C)c1nn2c(=O)cc(COC(=O)c3ccccc3Cl)nc2s1 | · | · | · | · | 17µM* | ·
O=C(Nc1ccc(NC(=O)c2ccc([N+](=O)[O-])o2)cc1Cl)c1ccco1 | -2% | · | -17% | -5% | 1% | -12%
